# In PubChem BioAssay AID1347426 (Functional Genomics Laboratory (NCATS/FGL), 2020):
# Screen size: about 31,000 sequences; about 1,400 (4.5%) were called active. This is one part of a sample in which actives are shown more often than they occur. Values without a mark were called inactive.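 Rule for the calls: active = median seed-adjusted z-score above 1 or below -1; inactive = the rest.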
# Assay: Novel Modifiers of Survival Motor Neuron (SMN) Protein: Gene Identification via Genome-wide siRNA Screen;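 note: luminescence tracks full-length SMN protein made from the SMN2 reporter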
# Conditions: HEK293T SMN2-luciferase reporter, siRNA knockdown, 72 h; actives lie on both sides
# How it was run: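 Steps: spot 1 pmol siRNA, add Lipofectamine RNAiMax in serum-free DMEM, seed HEK293T SMN2–luciferase reporter cells; incubate 72 h at 37 °C; add ONE-Glo; normalize luminescence to control siRNA, log10, MAD. Candidates: |MAD| > 1.0.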
row,Sequence,median seed-adjusted z-score
1,GCAGCCCUGAUGUCCAGUATT against EFS,-0.299
2,UGAUAUCGGCUACGUCAAATT against NAGK,0.446
3,GGUACCAACAAAUACGAUATT against INPP5J,0.223
4,GCAUCACCAUCCUUCCGCATT against BACE1,-0.537
5,GCUAGUCUUCUGGAAGUUATT against SRPRB,0.000693
6,GUACCAGUCCAGUCCAUGATT against CDKN2D,-0.455
7,GUGCUCGAAUGAUAACUAUTT against RAB2A,-0.038
8,CCAACGAACAUGUACAACATT against CACNA2D3,0.198
9,GGUUCGGCAUGAGUGUGAATT against ZNF187,0.419
10,ACAACCCUCUUAAAACUAATT against IGF2,-0.0306
11,GGGCGGUACUUUACAACUATT against KCTD9,1.31 (active)
12,GCACAUCAAGUUCUAUACATT against SLCO2A1,-0.0778
13,GGUCAUACACGGGAUCUCUTT against SLC30A2,-0.402
14,UCACUGUGGUGUAUUUUAATT against PDP2,-0.0726
15,CGACCCUUGAAGUUCAAUATT against EFTUD2,-1.25 (active)
16,GCAAUUGUCUGAUUAAUCATT against MB,0.504
17,GCUUAUACAUUCCGAUGAATT against PTPRZ1,1.73 (active)
18,AGUACAACCUGGUGACGCATT against ZNF710,0
19,CGAAUUCAGGUCAACAAUATT against TRERF1,-0.0952
20,GGAAGAUUGUCGCUCCUCATT against TFAP2C,1.28 (active)
21,GGCAACAACUGGAUCUGAATT against PIGZ,0.74
22,GCAUGGAGCAGAUCGUGUUTT against ITPR3,-1.28 (active)
23,GCUGGUUAGGAACCGCUCATT against ZNF579,-0.0604

row,Sequence,median seed-adjusted z-score
1,GGAACUAAACUUGAUCUUATT against RAC1,-0.0348
2,CACCUAUAGUGACGAUAUATT against MEP1B,1.46 (active)
3,CAGAGACUGUUAUCCAUUUTT against SLC25A36,0.134
4,GGCUUAUUGGAGCUCUUAATT against CSE1L,0.425
5,GGCUCUUCAAGGCUAUGAATT against ANXA6,-1.01 (active)
6,AAGACUCACUUGUUCAACATT against ZNF772,0.817
7,CAAGAAAACUGCGAAUAAATT against STX2,0.442
8,GAGAUAACAUCAGUAGAAATT against FGF10,0
9,CCAUCACGUUCAUUACCUUTT against GAN,-1.07 (active)
10,CACCCAUGCUGACAGUGAATT against HLA-DMA,-0.00543
11,GAGUUAUGGUGAACCCACATT against CDKN2B,0.0154
12,UCCCGUUCCGUACGACUUATT against DHRS7C,-0.398
13,GCACGAGGCUGGUACAGUUTT against MFNG,0.377
14,CGGUUGAAGUGUAGGGAGATT against TCEA1,0
15,GGUCCGCAAAGGCUUCUGATT against VWA1,0.289
16,CCCAAGAAAUAUUAACAUUTT against AP3S1,0.787
17,GGGACUAUUCCAAAACCCATT against FLAD1,0.367
18,AGGUGAAUAUUGACCACUUTT against RGS5,0
19,CAGUCUUUAUGCAAUGGAATT against TYR,0.131
20,GCCUGAACCGAGUAGAAGATT against KCNQ1,-0.0525
21,GAACAACACGACCAACAGATT against PRKD2,0.00493
22,CCUAUACUGUGGGCUAUAATT against STARD4,0.173
23,GCUUUGUGGUGUGGAGUAUTT against LTB4R,0.498

row,Sequence,median seed-adjusted z-score
1,GCGAGCCGCUUAUGUGGAATT against TCF21,-0.15
2,GCAAUGAGAUGAACACCGATT against NPEPL1,1.12 (active)
3,GAUGUAAACCCUGAACUAATT against CSRP2,-0.829
4,AGAAGACCCGUAGACUGAATT against NEUROG2,-0.366
5,GGACCUGCAUAUGAAAGUATT against PCDH8,-1.03 (active)
6,CCGGCUACACCUUCCGUAATT against DNAJB8,-1.09 (active)
7,CCUCGAGGAGAUUAACAAATT against NPEPL1,1.12 (active)
8,GAAUGUUAGUAGACGGGUUTT against IKZF5,0.399
9,GAUGCCCAGUGUCCUGUUATT against PIF1,-0.0455
10,GGACAUCUGGGUGAAGUUUTT against SNRPF,-2.66 (active)
11,CGUGUCCUGUCUGAACCAATT against ESCO2,0
12,CCGGUAUUAGAAUCAAAGATT against POLS,-0.334
13,GACCUGAUGUGGACCCAGATT against MIOX,0.14
14,AGACAGUGUGGGUCCUGGATT against CD300E,0.337
15,CUAUGGACAUGUCAAUUGUTT against CCNA2,0.136
16,GAGUCUUUAUUGGUAAAGATT against GLRX,-0.0561
17,GUGAGACAGUUGACCGAGATT against SLC26A2,-1.25 (active)
18,GGAUUCAUCCUUACCCUCATT against PPP2R4,0.318
19,GCAUAGGAUUCAUUGAGUUTT against NME1,0.188
20,GGACCCAAGUCUUGCUGCATT against CARD18,0.568
21,GCCUGGAUGAAUUCGAUUATT against UBE4A,-0.285
22,AGUAGAACGUGUACGCAGATT against MGST1,-0.0144
23,AGACCACCAAGGUUUCUUUTT against KCNH6,0.424
